# According to the supplement of paper PMC11417369:
# In all, about 25,000 sequences were measured (“ln(normalized median fluorescence intensity)”: median about 7.1, highest 2% from about 10 on). The entries come from a sample that favours the highest values as a whole.
# Test system: PfSIP2 AP2 domain 1 (GST-tagged)
# Assay: gcPBM binding intensity (ln(normalized median fluorescence intensity)); higher = stronger DNA binding
# Procedure, shortened: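 Probes on an Agilent 4 × 180k array were primer-extended, double-stranded and 36 bp long, taken from intergenic genomic regions, with negative controls added. GST-tagged P. falciparum DNA-binding domains from E. coli, about 25 μg on average, were applied to the array for 1 h in 1× PBS containing 1% milk, 0.2 mg/ml BSA, 0.5% salmon testes DNA and 0.03% Triton X-100. Binding intensity, obtained after Alexa488 anti-GST antibody detection and a 488 nm scan, is the highest Masliner-normalised natural-log median intensity across replicate spots of either probe orientation.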
row,Sequence,gcPBM binding intensity (ln)
1,AAAATTTCAATAAATACACACATATATATATATATT [CACACA_site1685],7.07
2,ACACACAATACAAAAGTGCATATAATAATTAATCAT,8.76
3,GACAATTATATGTAGGTGCATATACAAATTTTTTAA,10.9
4,CTTAAATTAATTTGGGTGCATATATTTGTACACATT [GTGCAC_site9948],10.9
5,ATGTATATATTTACGTGTACATATTCATGTGATATC [XGTACX_site5871],7
6,ATCATATGTATGCATACACACAAAAAGTTATTTATA [CACACA_site6325],7.06
7,ATAAAATTATTATATACATGCAAAATTAATATATTG [TGCATGCA_site507],6.84
8,TATATATCAATATTTACACACATGCGCCCACATAAA [CACACA_site7185],7.57
9,TTTTTTATTTTGTGCACACACATAAAAATATATATA [CACACA_site761],9.42
10,TAAATTTTTAAATACACACATACACCCATACAGACA [CACACA_site548],7.51
11,CATTAATAACAAAGTTGTACAAGATAATATTATATG [XGTACX_site6832],7.26
12,TATTAATATTTACACACATGCGCACACATAAATAAA [TGCATGCA_site609],9.31
13,AAAAAAAATTATATATGTACTTATTAATCCTTATAT [XGTACX_site1389],6.86
14,AAAATGTATATTGGCGCATGTAAACAAATACTATAC [TGCATGCA_site385],7.13
15,GTGTATTTGGTGCGCACACACATGCAAAAAGAAATA [CACACA_site4768],11.6
16,ATTCCTTGGTTGTATAGTACTTTGGTTAAACATAAA [XGTACX_site6967],7.4
17,TTATTTTATTTTTGTGCACACTGATAAATTGAAAAG [CACACA_site2949],10.2
18,AATATATGGTTTCATGATATTAAATTCAAAATAATG [CACACA_negctrl_site318],6.75
19,TTGTTCTTTTGAAAGGTGCAAAAGAAAAATAATTAA,11.2
20,TGTATATTTTAGTGATGTACTAATATTATTACTAAT [XGTACX_site3952],6.99
21,TTATACAGGACAATAGTGCACATAAATATATGTATA,10.6
22,ATAACATTCATATTCACACAAAAATATACTACATAG [CACACA_site4529],7.09
23,TATTGTATCCTTAATGCATGCACCAAATAAAAAAAG [TGCATGCA_site541],11.1

row,Sequence,gcPBM binding intensity (ln)
1,GACATATTCCCCCCCACACACACACCCACATACATA [CACACA_site2302],9.81
2,CACGTGAAAATACAAGCATGCAAGCTTTTTTTTTCT [TGCATGCA_site642],6.53
3,ATATATATATTATATGCACACTAATAAGACTATTTA [CACACA_site5880],9.55
4,ATAATAAAAAAAATTAGTACATATATAAATATAAAT [XGTACX_site1937],6.85
5,TATATACTCAGACATACACACAAATAAAAAAACACC [CACACA_site5820],8.07
6,TTATTTTTATATTTCACACACATATACTTTTACATA [CACACA_site4097],7.28
7,AGGTGTATCATAAAATGTACATACATACATACATAA [XGTACX_site4479],7.02
8,TCTTTATCCTTTCTCTTTTTATTAATTATAATATTC [TGCATGCA_negctrl_site584],6.99
9,CATATTATTATTTTGGTGCATACTTATATATATTTT,9.74
10,AATATTCATATGCAGGTGCATTAATTTTTATTAATT,10.4
11,TTCCTGTTAATTACAACACACAATTTTTATTTTATG [CACACA_site779],7.16
12,AAAAGTATATATTCAGTGCATAGTCTTTAAATATAA [GTGCAC_site9522],8.15
13,GTTCTAAATATTATTGCATGTTGCACGTTTCTCTGT [TGCATGCA_site159],7.65
14,TATAACTTTTTTATTACACACCTATGCAATATTATA [CACACA_site6570],7
15,AATTAATTAAATTAATGTACACATATATTTGTATTC [XGTACX_site2341],7.14
16,AAAGAATTTGCATATACACACAAAAAAATAAATACA [CACACA_site4373],7.03
17,ATAATATATACTATATGTACATATCTTTTCCTCTTT [XGTACX_site5553],7.1
18,TATTTTTGGTTATGTGTGCACTATGAACAACAAAAT,10.5
19,TAATACCATTGTCATGCATGCACATTATTACTCTAA [TGCATGCA_site160],7.38
20,CTTGGGAAGTATTCAGTGCAAAATATAAGCAGGTCA [GTGCAC_site9758],7.75
21,TAAATATGCTCACAGATGCACTAACACATTTTTATA [GTGCAC_site9997],8.14
22,AAAAAATTAACGAGTGCACACATATTTAGATAAAAT [CACACA_site8958],10.6
23,ATATTATATTGGATGTTGCACTTAACAAAAGGATAT [GTGCAC_site9478],8.76
